From PubChem BioAssay
Activity calls are given as the source filed them.

Legend:
Albumin (Bos taurus) = Albumin (Bos taurus) (UniProt P02769); assay: compounds binding labelled BSA control protein – biochemical, small-molecule microarray, Alexa647 label, 635/667 nm fluorescence, artefact control for SMM control protein annotation, profiling panel (AID 1118); conditions: BSA-A647 binding, fluorescence 635 nm, higher = more signal;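 also: score merges 667 nm emission intensity and signal-to-noise per printed compound spot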
[1] = probe aXIP binding to arrayed compounds – biochemical, NeuroSMM set, 635/667 nm fluorescence, primary screen (AID 1119); conditions: small-molecule microarray, higher = more signal, called active from +8 up or from −8 down;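 also: probe is the protein aXip251-270 applied at 1 µg/mL to compound-printed slides; binding of probe to printed compounds measured as 667 nm fluorescence plus signal to noise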
[2] = probe aNOTCH3 binding on compound microarray – biochemical, small-molecule microarray, 635/667 nm fluorescence, primary screen (AID 1120); conditions: higher = more signal;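 also: probe is a biotin-tagged antibody raised against NOTCH3 rather than NOTCH3 protein; score merges spot fluorescence near 667 nm with spot signal to noise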
[3] = probe aNOTCH2 binding on compound microarray – biochemical, small-molecule microarray, 635/667 nm fluorescence, primary screen (AID 1121); conditions: higher = more signal;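 also: score merges feature fluorescence read at 667 nm with its signal to noise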
[4] = molecular target: Carbonic anhydrase 2 (Homo sapiens) (UniProt P00918); assay: compounds binding carbonic anhydrase 2 – biochemical, small-molecule microarray, Alexa647-labelled CAII, profiling panel (AID 1122); conditions: CAII-A647 binding fluorescence, higher = more signal
[5] = COS7 lysate on small-molecule microarray, probe aHis, 635 nm (AID 1123); conditions: COS7 cell lysate, fluorescence, higher = more signal;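 also: z-score combines 667nm fluorescence intensity with signal-to-noise per printed compound spot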
[6] = probe aLAP1 signal on lysate-treated microarray – cell lysate, small-molecule microarray, COS7 lysate, primary screen (AID 1124); conditions: probe aLAP1, fluorescence, higher = more signal;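 also: lysate comes from COS7 cells expressing LAP1 and is applied at 0.3 µg/mL; score merges spot fluorescence near 667 nm with signal-to-noise over triplicate slides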
Sam68 (KHDRBS1) = assay: compounds binding KHDRBS1 protein – biochemical, small-molecule microarray, 635 nm fluorescence, primary screen (AID 1125); conditions: higher = more signal;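 also: score merges 667 nm channel intensity with signal to noise over triplicate slides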
[7] = system: Chordin-like protein 2 (CHRDL2); assay: compounds binding chordin-like 2 – biochemical, small-molecule microarray, 635 nm fluorescence, primary screen (AID 1126); conditions: fluorescence 635 nm, higher = more signal;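 also: printed compound slides probed with Chrdl2 protein at 4 µg/mL for 1 h at 4 C; score merges 667 nm emission intensity with signal to noise over three replicate slides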
[8] = molecular target: Concanavalin-A (Canavalia ensiformis) (UniProt P02866); assay: compounds binding concanavalin A lectin – biochemical, small-molecule microarray, Alexa647 label, 635 nm, artefact control for SMM control protein annotation, primary screen (AID 1127); conditions: ConA-A647 binding fluorescence, higher = more signal;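 also: z combines 667 nm emission intensity with signal-to-noise across three replicate slides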
[9] = compounds binding Alexa647 anti-His antibody – biochemical, small-molecule microarray, 635 nm fluorescence, artefact control for SMM control protein annotation, primary screen (AID 1128); conditions: higher = more signal;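 also: score merges feature fluorescence with signal-to-noise for each printed compound spot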
[10] = system: Human papillomavirus type 1a E7 protein (residues 1-88); assay: HPV1a E7 small-molecule binders, primary screen, biochemical, small-molecule microarray, residues 1-88, 635 nm (AID 1129); conditions: small-molecule microarray binding, fluorescence 635 nm; higher = more signal
[11] = molecular target: Focal adhesion kinase 1 (Homo sapiens) (UniProt Q05397); assay: PTK2 protein binding on printed compound slides – biochemical, small-molecule microarray, 635/667 nm fluorescence, BSA, DTT, primary screen (AID 1130); conditions: 635 nm fluorescence, higher = more signal;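 also: composite of spot emission at 667 nm and signal to noise over triplicate slides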
[12] = system: Fibrinogen (Alexa647-labelled); assay: Alexa647-fibrinogen binding to printed small molecules – biochemical, small-molecule microarray, 635/667 nm fluorescence, artefact control for SMM control-protein annotation, profiling panel (AID 1131); conditions: fibrinogen-A647 binding fluorescence, higher = more signal;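 also: z-score merges 667 nm fluorescence with per-spot signal-to-noise over triplicate slides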
[13] = molecular target: Follistatin (Homo sapiens) (UniProt P19883); assay: FST protein binding to printed compounds – biochemical, small-molecule microarray, 635/667 nm fluorescence, primary screen (AID 1132); conditions: 635 nm fluorescence, higher = more signal
[14] = molecular target: Fibroblast growth factor 2 (Homo sapiens) (UniProt P09038); assay: basic fibroblast growth factor binding to printed compounds – biochemical, small-molecule microarray, 635/667 nm fluorescence, primary screen (AID 1133); conditions: FGF2, fluorescence 635/667, higher = more signal
[15] = JC-1 mitochondrial potential readout, lung cancer cells – cell-based, A549, JC-1 fluorescence, basal, 24 h, 100 nL, profiling panel (AID 1138); conditions: higher = more signal;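 also: A549 lung adenocarcinoma cells under basal conditions with no added stimulus; test concentration not given here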
Lefty1 = Lefty1 protein binding to printed compounds – biochemical, small-molecule microarray, 635/667 nm fluorescence, primary screen (AID 1139); conditions: fluorescence 635/667, higher = more signal
[16] = system: wheat germ agglutinin (Triticum aestivum), Alexa647-labelled; assay: Alexa647-WGA lectin binding to printed small molecules – biochemical, small-molecule microarray, 635/667 nm fluorescence, artefact control for SMM control-protein annotation, profiling panel (AID 1140); conditions: WGA-A647 binding, 635 nm fluorescence, higher = more signal;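 also: score merges 667 nm feature emission with signal to noise over triplicate slides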
[17] = molecular target: Luciferin 4-monooxygenase (Photinus pyralis) (UniProt P08659); assay: inhibition of purified Photinus pyralis luciferase – biochemical, luminescence, purified enzyme, 2006 set, primary screen (AID 1141); conditions: purified firefly luciferase, SteadyGlo luminescence, 30 min; higher = more signal, called active from +8 up or from −8 down;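 also: cell-free assay with purified firefly luciferase at 100 ng per well in PBS; test concentration not given here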
Chain of Luciferin 4-monooxygenase (Photinus pyralis) (P08659 whole entry, looked up): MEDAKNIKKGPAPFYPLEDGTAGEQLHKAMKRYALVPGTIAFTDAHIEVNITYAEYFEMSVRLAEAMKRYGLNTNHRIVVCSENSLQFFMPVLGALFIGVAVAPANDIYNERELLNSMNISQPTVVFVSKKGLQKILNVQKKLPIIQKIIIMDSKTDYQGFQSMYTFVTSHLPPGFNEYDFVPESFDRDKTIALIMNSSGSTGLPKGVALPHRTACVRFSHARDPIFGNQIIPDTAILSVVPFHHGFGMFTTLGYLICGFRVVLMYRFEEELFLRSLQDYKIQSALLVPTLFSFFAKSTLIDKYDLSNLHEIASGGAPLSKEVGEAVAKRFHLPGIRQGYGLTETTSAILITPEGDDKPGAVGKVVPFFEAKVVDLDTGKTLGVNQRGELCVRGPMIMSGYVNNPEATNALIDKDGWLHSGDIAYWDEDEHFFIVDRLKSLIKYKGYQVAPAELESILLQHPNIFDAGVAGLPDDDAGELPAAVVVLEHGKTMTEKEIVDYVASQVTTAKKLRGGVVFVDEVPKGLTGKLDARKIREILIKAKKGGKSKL

Chain of Albumin (Bos taurus) (P02769 whole entry, looked up): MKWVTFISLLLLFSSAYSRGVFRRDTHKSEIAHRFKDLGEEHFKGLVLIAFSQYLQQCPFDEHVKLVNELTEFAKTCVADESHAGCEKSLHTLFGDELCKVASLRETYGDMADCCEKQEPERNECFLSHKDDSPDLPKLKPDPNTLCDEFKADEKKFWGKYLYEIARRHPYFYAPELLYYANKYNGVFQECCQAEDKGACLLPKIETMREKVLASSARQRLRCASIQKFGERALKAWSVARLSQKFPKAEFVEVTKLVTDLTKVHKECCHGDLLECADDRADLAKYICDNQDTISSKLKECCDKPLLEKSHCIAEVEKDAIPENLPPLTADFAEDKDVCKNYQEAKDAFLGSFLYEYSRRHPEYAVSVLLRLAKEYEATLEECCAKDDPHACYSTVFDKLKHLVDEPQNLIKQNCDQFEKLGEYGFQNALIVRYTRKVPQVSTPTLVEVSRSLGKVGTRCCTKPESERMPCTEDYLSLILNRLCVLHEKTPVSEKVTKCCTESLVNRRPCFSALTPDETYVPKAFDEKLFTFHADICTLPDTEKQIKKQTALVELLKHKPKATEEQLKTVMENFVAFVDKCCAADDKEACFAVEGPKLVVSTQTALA
Chain of Follistatin (Homo sapiens) (P19883 whole entry, looked up): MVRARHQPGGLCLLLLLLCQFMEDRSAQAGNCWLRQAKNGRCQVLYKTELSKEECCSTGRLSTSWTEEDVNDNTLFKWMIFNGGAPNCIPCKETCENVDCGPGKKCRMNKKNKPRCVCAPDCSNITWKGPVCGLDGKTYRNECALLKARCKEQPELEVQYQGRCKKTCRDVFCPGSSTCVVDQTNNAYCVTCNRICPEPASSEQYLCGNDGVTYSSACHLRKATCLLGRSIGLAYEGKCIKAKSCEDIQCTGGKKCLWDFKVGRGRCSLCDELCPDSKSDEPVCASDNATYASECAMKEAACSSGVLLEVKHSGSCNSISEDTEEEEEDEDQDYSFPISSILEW
Chain of Focal adhesion kinase 1 (Homo sapiens) (Q05397 whole entry, looked up): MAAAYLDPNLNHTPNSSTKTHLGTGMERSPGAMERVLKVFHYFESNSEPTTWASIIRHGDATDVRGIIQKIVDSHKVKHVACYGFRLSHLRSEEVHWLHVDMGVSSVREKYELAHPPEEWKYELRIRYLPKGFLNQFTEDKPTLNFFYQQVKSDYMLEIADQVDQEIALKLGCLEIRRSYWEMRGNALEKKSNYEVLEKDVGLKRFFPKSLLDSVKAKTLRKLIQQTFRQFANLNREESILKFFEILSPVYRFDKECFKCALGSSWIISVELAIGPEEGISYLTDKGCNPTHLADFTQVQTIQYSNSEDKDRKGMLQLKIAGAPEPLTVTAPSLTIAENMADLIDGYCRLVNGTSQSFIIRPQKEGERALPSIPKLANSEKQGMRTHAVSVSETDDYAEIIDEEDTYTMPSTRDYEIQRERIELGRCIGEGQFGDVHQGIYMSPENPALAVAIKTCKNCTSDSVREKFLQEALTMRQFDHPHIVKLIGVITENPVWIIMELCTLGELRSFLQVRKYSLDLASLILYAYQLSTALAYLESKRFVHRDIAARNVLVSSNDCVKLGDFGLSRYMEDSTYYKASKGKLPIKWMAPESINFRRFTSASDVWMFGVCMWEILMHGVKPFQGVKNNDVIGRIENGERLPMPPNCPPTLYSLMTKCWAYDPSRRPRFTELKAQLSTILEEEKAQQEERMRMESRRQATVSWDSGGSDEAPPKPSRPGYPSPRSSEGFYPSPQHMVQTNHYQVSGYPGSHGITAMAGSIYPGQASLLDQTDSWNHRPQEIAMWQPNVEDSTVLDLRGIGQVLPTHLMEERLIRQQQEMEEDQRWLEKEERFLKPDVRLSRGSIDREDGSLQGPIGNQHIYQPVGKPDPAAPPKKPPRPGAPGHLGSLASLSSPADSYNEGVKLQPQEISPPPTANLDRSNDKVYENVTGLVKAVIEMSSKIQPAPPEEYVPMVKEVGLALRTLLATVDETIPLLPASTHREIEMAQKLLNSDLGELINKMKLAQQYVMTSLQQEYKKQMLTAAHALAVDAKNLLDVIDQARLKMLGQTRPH
Chain of Concanavalin-A (Canavalia ensiformis) (P02866 whole entry, looked up): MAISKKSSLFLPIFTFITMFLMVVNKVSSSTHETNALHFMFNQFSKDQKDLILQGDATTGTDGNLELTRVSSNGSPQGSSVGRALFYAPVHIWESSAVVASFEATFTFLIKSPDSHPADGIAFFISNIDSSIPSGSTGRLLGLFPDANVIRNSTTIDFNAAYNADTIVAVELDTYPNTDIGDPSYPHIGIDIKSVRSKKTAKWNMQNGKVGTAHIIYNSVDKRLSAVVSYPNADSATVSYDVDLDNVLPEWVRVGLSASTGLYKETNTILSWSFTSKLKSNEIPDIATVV
Chain of Fibroblast growth factor 2 (Homo sapiens) (P09038 whole entry, looked up): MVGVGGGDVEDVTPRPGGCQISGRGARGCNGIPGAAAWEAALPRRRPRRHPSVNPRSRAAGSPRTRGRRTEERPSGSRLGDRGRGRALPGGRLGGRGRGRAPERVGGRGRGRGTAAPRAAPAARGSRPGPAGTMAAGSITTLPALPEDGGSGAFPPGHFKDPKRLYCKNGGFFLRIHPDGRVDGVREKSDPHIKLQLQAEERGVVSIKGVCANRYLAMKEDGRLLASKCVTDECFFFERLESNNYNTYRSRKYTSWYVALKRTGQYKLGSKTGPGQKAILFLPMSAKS

Structure (SMILES) | composite z-score (Albumin (Bos taurus)) | composite Z-score [1] | composite z-score [2] | composite z-score [3] | composite z-score [4] | composite z-score [5] | composite z-score [6] | composite z-score (Sam68 (KHDRBS1)) | composite z-score [7] | composite z-score [8] | composite z-score [9] | composite z-score [10] | composite z-score [11] | composite z-score [12] | composite z-score [13] | composite z-score [14] | z-score [15] | composite z-score (Lefty1) | composite z-score [16] | z-score [17]
[N-]=[N+]=NCc1ccccc1C[C@]1(C(N)=O)N=C(c2ccc(OCCCO)cc2)O[C@H]1c1ccccc1 | 0.96 | -0.524 (inactive) | 0.073 | -0.1 | 0.82 | 2.67 | 0.525 | 0.976 | -1.03 | 0.533 | 0.409 | 1.21 | 0.196 | 0.496 | 1.31 | -0.653 | 0.658 | -0.625 | 1.14 | 0.856 (inactive)
CC(C)[Si](C#CCCCC#N)(O[C@H](c1ccccc1)c1cn([C@H](CO)Cc2ccccc2)nn1)C(C)C | 0.992 | 0.727 (inactive) | -0.15 | -0.161 | 0.456 | 0.605 | 0.936 | 1.11 | -0.006 | 1.16 | -0.135 | 1.12 | 0.26 | 0.975 | 1.14 | 0.812 | 0.162 | 0.385 | 0.231 | -0.175 (inactive)
COc1ccc([Si](C)(C)[C@@H]2[C@@H](CC(=O)N3Cc4ccccc4C[C@H]3CO)O[C@]3(C(=O)N(Cc4cccc(N5C(=O)c6cccc7cccc5c67)c4)c4ccccc43)[C@H]2C)cc1 | -0.566 | -0.0894 (inactive) | 0.143 | -0.0928 | 0.598 | 1.26 | -0.235 | 0.817 | 1.27 | 1.12 | 0.846 | 0.956 | 0.434 | 0.883 | 1.35 | 1.62 | 0.129 | 0.937 | 0.423 | -0.347 (inactive)
CN(C)c1ccc(C(O)C2C=CC3C(=O)N(c4ccccc4)C(=O)C3N2Nc2ccc([N+](=O)[O-])cc2)cc1 (stereo not given) | 0.653 | 0.103 (inactive) | 0.307 | -0.133 | 0.27 | 2.1 | 0.15 | 1.29 | -0.437 | 1.05 | 1.35 | 1.19 | -0.165 | 0.979 | 1.01 | -0.181 | -0.621 | 0.149 | 0.623 | -0.421 (inactive)
COC(=O)[C@@]1(Cc2ccc(OC)cc2)[C@H]2c3cc(C(=O)N(C)C)n(CCO)c3C[C@H]2CN1C(=O)c1ccccc1 | 0.625 | 0.126 (inactive) | -0.102 | 0.257 | 0.935 | 1.19 | 0.971 | -0.924 | -0.784 | 0.001 | 0.214 | 0.498 | 1.45 | 0.662 | -0.603 | -0.545 | 0.782 | -1.19 | 0.946 | 2.04 (inactive)
COc1ccc(CN(C2=CC[C@@]3(C(N)=O)C(=O)C(Cl)=C(Cl)C(=O)[C@@]3(C#N)C2)S(=O)(=O)c2ccc(Br)cc2)cc1 | 1 | 0.317 (inactive) | -0.128 | -0.0273 | 0.863 | 1.84 | 0.834 | 0.295 | -1.54 | 0.0331 | 1.89 | 0.289 | 0.0558 | 0.115 | -0.539 | -0.537 | -1.87 | -0.53 | 0.324 | -5.26 (inactive)
O=C1NC(=O)C2C1C=CC(C(O)c1cccc3ccccc13)N2Nc1ccc(Cl)cc1Cl (stereo not given) | 0.205 | -0.288 (inactive) | 0.0496 | 0.0915 | 0.358 | 2.12 | 0.818 | 0.762 | -0.155 | 1.07 | 1.92 | 1.16 | 0.442 | 0.838 | 0.425 | -0.517 | -1.28 | -0.734 | 0.758 | 0.0698 (inactive)
Cc1cc(C)c(C(O)C2C=CC3C(=O)NC(=O)C3N2Nc2ccc(Cl)cc2Cl)c(C)c1 (stereo not given) | 0.961 | 0.234 (inactive) | 0.396 | -0.0125 | 0.575 | 2.94 | 0.772 | 1.1 | -0.48 | 1.09 | 1.37 | 1.22 | 0.941 | 0.966 | 1.08 | 0.752 | -0.318 | -0.0986 | 1.19 | -1.43 (inactive)
C=CCOC(=O)[C@H]1[C@@H]2C(=O)O[C@@H](c3ccccc3)[C@@H](c3ccccc3)N2[C@@H](c2ccc(OCCOC(=O)[C@H]3C[C@H]4C(=O)N[C@@H](CC(C)C)C(=O)N4[C@H]3c3cccc(OCCO)c3)cc2)[C@]12C(=O)Nc1ccc(I)cc12 | -0.172 | 0.628 (inactive) | 0.233 | -0.107 | 0.518 | 1.15 | 0.239 | 1.32 | 1.29 | 1.11 | 2 | 1.18 | 0.84 | 0.452 | 1.36 | 1.71 | -0.175 | 1.22 | 0.437 | -1.48 (inactive)
CCOC(=O)C[C@H]1[C@H](OC(=O)c2cc3ccccc3oc2=O)[C@@H](NC(=O)c2ccc(-c3ccccc3)cc2)c2cc(OCCCO)ccc2N1C(=O)c1ccccc1 | 0.551 | -0.0549 (inactive) | 0.242 | -0.0971 | 0.274 | 0.716 | -0.0433 | 1.32 | 0.475 | 0.858 | 0.942 | 1.2 | 0.309 | 0.711 | 1.34 | 0.92 | -1.24 | 1.16 | 0.997 | 0.207 (inactive)
Cc1ccc(S[C@]2(C(=O)NCC(F)(F)F)CC(=O)N(Cc3ccccc3C(F)(F)F)[C@@H]2c2ccc(CO)cc2I)cc1 | 0.88 | -0.0127 (inactive) | -0.3 | -0.14 | 0.968 | 0.616 | 0.116 | -0.486 | -1.41 | -0.35 | -0.227 | -0.727 | -0.604 | -0.992 | -0.638 | -1.08 | 1.17 | -0.745 | -0.154 | 0.84 (inactive)
